From PubChem BioAssay AID1619 (SRMLSC, 2009)
The whole screen tested about 220,000 compounds, of which about 830 (0.38%) were called active. Not all results are given here. Entries with a potency or affinity are not part of this list. Values without a mark were called inactive.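 Rule for the calls: active = compound inhibiting the enzyme by more than half at any dose during confirmatory dose-response retesting; inconclusive = strong single-dose inhibitors picked by rank but not retested; inactive = the rest.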

What follows are compounds tested against Leucine aminopeptidase (Plasmodium falciparum (isolate 3D7)) (UniProt Q8IL11) (assay: P. falciparum M17LAP inhibitors, primary screen, biochemical, fluorogenic H-Leu-NHMec substrate, 1536-well (AID 1619;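 note: plate controls were full reaction with DMSO carrier for no effect and no enzyme background for full effect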)). Conditions: recombinant M17LAP, H-Leu-NHMec fluorogenic kinetic assay; at 30 µM; stronger effect = higher value.
Chain of Leucine aminopeptidase (Plasmodium falciparum (isolate 3D7)) (Q8IL11 whole entry, looked up): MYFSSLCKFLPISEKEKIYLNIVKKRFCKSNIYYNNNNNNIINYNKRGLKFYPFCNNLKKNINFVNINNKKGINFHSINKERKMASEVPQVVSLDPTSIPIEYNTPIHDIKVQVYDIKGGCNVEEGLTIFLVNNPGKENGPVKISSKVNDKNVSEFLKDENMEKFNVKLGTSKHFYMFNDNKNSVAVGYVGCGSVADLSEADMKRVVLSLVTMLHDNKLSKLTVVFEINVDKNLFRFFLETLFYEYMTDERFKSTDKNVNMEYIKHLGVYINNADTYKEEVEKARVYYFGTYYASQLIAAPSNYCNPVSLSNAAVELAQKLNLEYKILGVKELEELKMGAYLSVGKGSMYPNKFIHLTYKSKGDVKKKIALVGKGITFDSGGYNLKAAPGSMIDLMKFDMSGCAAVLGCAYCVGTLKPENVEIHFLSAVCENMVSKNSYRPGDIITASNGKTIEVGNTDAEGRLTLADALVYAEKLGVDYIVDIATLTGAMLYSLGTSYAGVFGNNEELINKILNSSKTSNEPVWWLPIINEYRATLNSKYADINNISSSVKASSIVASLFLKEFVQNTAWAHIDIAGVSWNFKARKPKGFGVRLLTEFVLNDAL
Work on `CC(C)(C)c1cn(-c2ccccc2)c(=S)[nH]1` yielded an inhibition of 1.06%. `O=c1c(Cc2ccc(F)cc2)c(O)ccn1Cc1ccc(F)cc1` was tested, and the inhibition was -0.83%. `CS(=O)(=O)N1CCC(C(=O)O)CC1` showed an inhibition of -6.86%. Compound `CCOC(=O)c1c(NC(=O)CC2SC(N)=NC2=O)sc2c1CCC(C)C2` (centres undefined) has an inhibition of 3.54%. In the case of `COC(=O)C(NC(=O)C(C)Oc1ccccc1)C(C)C` (centres undefined), the inhibition is reported as 1.41%. For `COc1ccc(C2=NN(c3nc(C(=O)O)cs3)C(O)(C(F)(F)F)C2)c(OC)c1` (centres undefined), the inhibition was 26.5%. For `CN(C)S(=O)(=O)c1ccc(Cl)c(NC(=O)COC(=O)c2cc(-c3ccccc3)nc3ccccc23)c1`, the inhibition was 15.3%. Work on `C[C@H](NC(=O)OCc1ccccc1)C(=O)NNC(=O)[C@H](Cc1ccccc1)NC(=O)OC(C)(C)C` yielded an inhibition of 12.1%. `COc1cc(C2/C(=C(\O)c3cc(C)ccc3C)C(=O)C(=O)N2CCN(C)C)ccc1O` (centres undefined) gave an inhibition of -5.88%. Compound `Cc1ccc2nc(-c3ccc(NC(=O)CN4CCN(C(=O)c5ccco5)CC4)cc3)sc2c1` has an inhibition of 4.66%. For `O=C(CN1C(=O)c2ccccc2C1=O)NCC1CCCO1` (centres undefined), the inhibition was 10.2%. Work on `O=C(CN1CCN(Cc2ccccc2)CC1)NCC1COc2ccccc2O1` (centres undefined) yielded an inhibition of 17%. `CC1CCCCC1NC(=O)COC(=O)c1ccc(N(C)C)cc1` (centres undefined) gave an inhibition of -9.99%. With `CCOC(=O)C1C(=O)NC(N2CCN(CC)CC2)=NC1c1ccccc1` (centres undefined) the inhibition was 2.42%. Compound `COc1ccc(-c2noc(CSc3nc(N)c(-c4ccccc4)c(=O)[nH]3)n2)cc1` has an inhibition of 10.2%. In the case of `COc1ccccc1NC(=O)CSc1nc(O)c(Cc2ccccc2)c(=O)[nH]1`, the inhibition is reported as 35.1%. With `Nc1nc(SCC(=O)Nc2ccccc2)[nH]c(=O)c1-c1ccccc1` the inhibition was 8.35%. `Nc1nc(SCC(=O)Nc2ccc(Cl)cc2)[nH]c(=O)c1-c1ccccc1` was tested, and the inhibition was 13.7%. In the case of `COc1ccc(-c2noc(CSc3nc(N)c(-c4ccccc4)c(=O)[nH]3)n2)cc1OC`, the inhibition is reported as -5.97%. For `COc1ccc(Cc2c(O)nc(SC)n(C(C)=O)c2=O)cc1`, the inhibition was -1.99%. With `O=C(CSc1nc(O)c(Cc2ccccc2)c(=O)[nH]1)Nc1ccccc1` the inhibition was 51.3%. `COc1ccc(-n2c(SCC(=O)N3CCOCC3)nc(O)c(Cc3ccccc3)c2=O)cc1` gave an inhibition of 20.3%. `CCOCCCNC(=O)CCNC(=O)c1cc(OC)c(OC)c(OC)c1` gave an inhibition of 3.56%. `CCN(CC)S(=O)(=O)c1ccc(C(=O)NCCN2C(=O)S/C(=C\c3cccnc3)C2=O)cc1` gave an inhibition of -4.15%. With `[N-]=C=C1C(=S)NC(=O)[C@H]([n+]2ccccc2)[C@H]1c1ccc(Cl)cc1` the inhibition was 6.14%. For `COc1cc(NC(=O)c2ccccc2Cl)c(OC)cc1NC(=O)CN1CCCCC1`, the inhibition was 13.6%. `CC(=O)Nc1ccc(C(=O)CSc2nnnn2C2CCCC2)cc1` was tested, and the inhibition was 11.4%. Work on `O=C(Cc1ccccc1)NCC(=O)OC(c1ccccc1)c1ccccc1` yielded an inhibition of 0.75%. In the case of `OC(C#CCN1CCCC1)c1ccccc1` (centres undefined), the inhibition is reported as 9.35%. For `O=S(=O)(c1ccccc1)n1ccc2cccnc21`, the inhibition was 7.22%. With `Cc1ccc(S(=O)(=O)CCC(=O)NCc2ccccc2Cl)cc1` the inhibition was 22.9%. Work on `Cc1ccc(C)c2nc3sc(C(=O)N4CCCc5ccccc54)c(N)c3cc12` yielded an inhibition of 8.65%. Compound `O=C1C2C(c3ccccc3)C=CC(c3ccccc3)C2C(=O)N1C1CCCCC1` (centres undefined) has an inhibition of 4.34%. `COCCn1c(SCC(=O)Nc2cccc(OC)c2)nc2c(oc3ccccc32)c1=O` gave an inhibition of -1.96%. `COc1cccc(NC(=O)CSc2ncnc3c2oc2ccccc23)c1` gave an inhibition of 2.46%. For `CCC(Sc1ncccc1C(=O)Oc1cccc([N+](=O)[O-])c1)C(=O)Nc1ccccc1OC` (centres undefined), the inhibition was 46.5%. For `CCN(C(=O)CSc1ncccc1C(=O)Oc1cccc([N+](=O)[O-])c1)c1cccc(C)c1`, the inhibition was -2.44%. In the case of `CSc1cccc(NC(=O)CSc2ncccc2C(=O)Oc2cccc([N+](=O)[O-])c2)c1`, the inhibition is reported as 53%. `CCOC(=O)c1cccnc1SCC(=O)Nc1ccc(C)cc1` showed an inhibition of 3.41%. With `O=C(N1CCCCC1)N1CCCN(C(=O)N2CCCCC2)CC1` the inhibition was 7.89%. For `O=C(COc1ccc2ccccc2c1)Nc1ccc(S(=O)(=O)N2CCCCCC2)cc1`, the inhibition was -9.55%. For `CC(=O)Cc1nsc(NC(=O)c2ccccc2)n1`, the inhibition was 9.29%. In the case of `Cc1ccc(C(=O)Nc2nccs2)cc1`, the inhibition is reported as 2.76%. With `Cc1ccc(C(=O)Nc2nnc(C)s2)cc1` the inhibition was 11.4%. `O=C(Nc1nc(=O)c2ccccc2s1)c1ccccc1` gave an inhibition of 6.62%. For `CC(C)CCC1(CCNC(=O)c2cccs2)CCOC(C)(C)C1` (centres undefined), the inhibition was 0.32%. `Cc1ccc(S(=O)(=O)n2nc(-c3ccco3)nc2N)cc1` gave an inhibition of -3.51%. Work on `O=C(NCCSCc1ccccc1)c1cc(S(=O)(=O)N2CCOCC2)ccc1F` yielded an inhibition of 6.12%. `CC(C(O)C12CC3CC(CC(C3)C1)C2)N1CCCCC1` (centres undefined) gave an inhibition of 9.11%. Compound `Cc1nn(-c2ccccc2)c(C)c1/C=C/C(=O)OC(C)C(=O)Nc1ncc(Cl)cc1Cl` (centres undefined) has an inhibition of -12.7%. With `Cc1cc(=O)n(CNC(=O)c2ccccc2)c(=S)[nH]1` the inhibition was -9.25%. Work on `Nc1cc(=O)[nH]c(SCC(=O)Nc2ccc3c(c2)CCC3)n1` yielded an inhibition of 53.8%. Compound `O=C(CSc1nncs1)Nc1ccc2c(c1)OCCO2` has an inhibition of 23.5%. For `Cn1cnnc1SCC(=O)Nc1ccc2c(c1)CCC2`, the inhibition was 42.8%. `O=C(CSc1nc2ccc(Cl)cc2[nH]1)Nc1ccc2c(c1)CCC2` showed an inhibition of 3.87%. `O=C(CSc1nc2ccccc2[nH]1)Nc1ccc2c(c1)CCC2` gave an inhibition of 1.81%. Compound `O=C(CSc1nccc(=O)[nH]1)Nc1ccc2c(c1)OCCO2` has an inhibition of -0.7%. In the case of `CC(C)Cc1c(O)nc(SCC(=O)Nc2ccc3c(c2)CCC3)[nH]c1=O`, the inhibition is reported as 54.1%. Compound `CCC(C)c1c(O)nc(SCC(=O)Nc2ccccc2)[nH]c1=O` (centres undefined) has an inhibition of 25.4%. `Cc1coc(C)c1C(=O)CC1(O)C(=O)Nc2cc(Cl)cc(Cl)c21` (centres undefined) gave an inhibition of -6.03%. For `Cc1ccc(S(=O)(=O)N(C)C)cc1NC(=O)COc1ccc(-c2nnco2)cc1`, the inhibition was -1.3%. For `CC(NS(=O)(=O)c1ccc([N+](=O)[O-])cc1)C(=O)NN` (centres undefined), the inhibition was 5.26%. `O=C1NC(=S)N/C1=C/c1cccn1-c1ccc([N+](=O)[O-])cc1` was tested, and the inhibition was -21%. With `COc1ccc(OC)c(/C=C/C(=O)OCC(=O)Nc2ccc(Cl)c(S(=O)(=O)N(C)C)c2)c1` the inhibition was 5.28%. `Cc1cc(C)n(C(=O)c2ccc(C)o2)n1` showed an inhibition of 6.21%. `Cc1ccc(S(=O)(=O)c2ccc(NN)cc2)cc1` gave an inhibition of 20.8%. `Cc1ccc(C2N(c3nccs3)C(=O)C3CCCN32)cc1` (centres undefined) was tested, and the inhibition was -15.4%. Compound `Fc1ccc(COc2ccccc2C(=S)N2CCCC2)cc1` has an inhibition of 10.6%. With `CN(C)S(=O)(=O)c1ccc(C(=O)NCc2ccccn2)cc1` the inhibition was -3.48%. `Cc1ccc(S(=O)(=O)NC(=O)Nc2cc(C)ccc2F)cc1` showed an inhibition of -4.66%. `CC(=O)NS(=O)(=O)c1ccc(NS(=O)(=O)c2ccc(F)cc2)cc1` was tested, and the inhibition was -13%. For `CC(=O)NS(=O)(=O)c1ccc(N=c2ssc3c2-c2cc(C)ccc2NC3(C)C)cc1`, the inhibition was 55%. `Cc1cc2c(cc1C)-c1c(ssc1=Nc1ccc(S(N)(=O)=O)cc1)C(C)(C)N2` showed an inhibition of -1.4%. For `Cc1nn(-c2ccc(Cl)c(Cl)c2Cl)c(=O)c2ccccc12`, the inhibition was -4.32%. `N#CC(C#N)=Cc1ccc(OC(=O)c2ccccn2)cc1` gave an inhibition of 15.9%. For `COc1cc2c(cc1OC)C1(Nc3c-2c(-c2ccccc2)nn3-c2ccccc2)C(=O)Nc2ccccc21` (centres undefined), the inhibition was 0.95%. `O=C(COC(=O)c1cnccn1)Nc1ccc2c(c1)OCO2` showed an inhibition of 13.5%. For `CCOc1ccc(CCNC(=O)CN(C)S(=O)(=O)c2ccc3c(c2)CCC(=O)N3)cc1OCC`, the inhibition was -8.18%. Work on `COC(=O)CN(Cc1ccccc1)S(=O)(=O)c1ccc(OC)c(OC)c1` yielded an inhibition of -2.5%. In the case of `O=S(=O)(c1cccs1)N1CCN(c2ncccn2)CC1`, the inhibition is reported as -7.79%. `COc1ccc(C(=O)Nc2ccccc2N2CCOCC2)cc1[N+](=O)[O-]` showed an inhibition of 7.12%. Work on `CCOC(=O)c1c(-c2cccs2)csc1NC(=O)CC(C)C` yielded an inhibition of 7.23%. For `CCOC(=O)c1c(-c2cccs2)csc1NC(C)=O`, the inhibition was -14.7%. `Cc1ccc(OCCCN2C(=O)C(=O)c3cccc(C)c32)cc1` gave an inhibition of 13.8%. Work on `COc1ccc(C2NC(=S)N3C(c4ccc(OC)cc4)NC(=S)N23)cc1` (centres undefined) yielded an inhibition of 34.8%. With `OC1NC(=S)N(c2ccccc2)C1O` (centres undefined) the inhibition was 8.92%. `COc1cccc(CC(NC(C)=O)C(=O)NC2CCN(c3nnnn3-c3ccccc3)CC2)c1` (centres undefined) gave an inhibition of 5.55%. `CN(CCC#N)CC(=O)Nc1ccc(NC(=O)CN(C)CCC#N)cc1` showed an inhibition of -4.87%. With `NC(=O)c1ccc(-c2ccccc2F)cc1` the inhibition was 6.07%. For `O=S1(=O)N=C(Nc2ccc(O)c(CN3CCCCC3)c2)c2ccccc21`, the inhibition was 18.9%. Compound `CCOC(=O)c1c(NC(=O)CSc2nnc(C)s2)sc2c1CCCCC2` has an inhibition of -4.03%. `COC(=O)c1c(NC(=O)CSc2nnc(C)c(=O)[nH]2)sc(C)c1C` showed an inhibition of 21.5%. Compound `CCOC(=O)c1c(NC(=O)CSc2nnc(C)c(=O)[nH]2)sc(C)c1C` has an inhibition of 11.9%. Compound `Cc1nnc(SCC(=O)Nc2sc3c(c2C(N)=O)CCCC3)[nH]c1=O` has an inhibition of 49.5%.
